Measurements from the supplement of paper PMC6522484.
Counter-ions that a name gives are not always drawn. ± gives the standard deviation of the averaged measurements.

Key:
[1] = system: DLD1; experiment: cell viability (CellTiter-Glo) relative to plate median (fraction of plate median); higher = more viable cells; conditions: 5 µM; treatment time 24 h; reporter: 7TFP
How it was run: (§1)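 On parallel plates, a Tecan F500 reader recorded either firefly luciferase or CellTiterGlo luminescence. The plates held colorectal cancer cells stably transduced with lentiviral TCF/Wnt firefly luciferase reporters (7TFP or TCF4/Wnt), seeded in 384-well format and treated 24 h later with library compounds at a final 5 µM for 24 h. Per-well signals were normalised to the plate median (webcellHTS2, additive, no log transformation), and two independent replicates were averaged.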

[2] = system: HCT116; experiment: as above; conditions: 5 µM; treatment time 24 h; reporter: TCF4/Wnt
How it was run: as §1

[3] = system: SW480; experiment: as above; conditions: 5 µM; treatment time 24 h; reporter: 7TFP
How it was run: as §1

[4] = system: DLD1; experiment: TCF/Wnt firefly luciferase reporter signal relative to plate median (fraction of plate median); higher = higher Wnt reporter signal; conditions: 5 µM; treatment time 24 h; reporter: 7TFP
How it was run: as §1

[5] = system: SW480; experiment: as above; conditions: 5 µM; treatment time 24 h; reporter: 7TFP
How it was run: as §1

SMILES	cell viability [1]	cell viability [2]	cell viability [3]	TCF/Wnt firefly luciferase reporter signal [4]	TCF/Wnt firefly luciferase reporter signal [5]
CC(=O)NCCc1ccccc1 [N-Acetyl-phenylethylamine]	1.04 ± 0.014	1.01 ± 0.12	1.02 ± 0.072	1.03 ± 0.028	1.02 ± 0.079
O.O.O.O.O=C([O-])CC(O)(CC(=O)[O-])C(=O)[O-].[Li+].[Li+].[Li+]	0.955 ± 0.11	0.852 ± 0.086	0.966 ± 0.0028	0.844 ± 0.012	0.725 ± 0.14
CC(=O)O[C@]1(C)CC[C@@]23C[C@H]1C(C)(C)[C@@H]2CC[C@H]3C	0.986 ± 0.035	0.918 ± 0.033	1 ± 0.067	1.05 ± 0.086	0.934 ± 0.017
CC1(C)C(O[C@@H]2OC[C@@H](O)[C@H](O)[C@H]2O)CC[C@]23CC24CC[C@]2(C)[C@@H]([C@@]5(C)CC[C@@H](C(C)(C)O)O5)[C@H](O)C[C@@]2(C)C4C[C@@H](O[C@@H]2O[C@H](CO)[C@@H](O)[C@H](O)[C@H]2O)C13 (stereo not given in full)	0.987 ± 0.033	0.961 ± 0.016	0.9815 ± 0.0064	1 ± 0.011	1.075 ± 0.0071
C[C@H](N)[C@H](O)c1cccc(O)c1	0.955 ± 0.052	0.997 ± 0.075	1.06 ± 0.035	0.918 ± 0.074	0.915 ± 0.0071
COC(=O)C[C@H]1C2(C)CC34OC5(C)O[C@@]6([C@H](OC(C)=O)C(OC(C)=O)[C@]7(C)C(/C(=C(/O)C(C)C)C(=O)O[C@H]7c7ccoc7)[C@@]6(O5)[C@H](OC(C)=O)[C@@]3(O)C2OC(=O)C(C)C)[C@]14C (stereo not given in full)	1.02 ± 0.021	0.959 ± 0.1	1.01 ± 0.021	1.05 ± 0.14	1.08
CNC1(C)C2CCC(C2)C1(C)C (stereo not given)	0.844 ± 0.018	0.972 ± 0.11	0.924 ± 0.038	1.05 ± 0.021	0.904 ± 0.054
COc1cc(O)c2c(=O)cc(-c3ccc(OC)c(-c4c(O)cc(O)c5c(=O)cc(-c6ccc(O)cc6)oc45)c3)oc2c1 [GINKGETIN, K salt]	0.994 ± 0.079	0.899 ± 0.04	0.9925 ± 0.0092	1.1 ± 0.15	1.16 ± 0.2
COc1ccc2ccc(=O)oc2c1	1.02 ± 0.021	0.992 ± 0.025	0.97 ± 0.0071	0.973 ± 0.053	0.915 ± 0.12
COc1ccc(-c2cc(=O)c3c(OC)c(OC)c(OC)c(OC)c3o2)cc1	1 ± 0.064	0.932 ± 0.059	1.05 ± 0.05	1.13 ± 0.042	0.961 ± 0.0028
CN(C)c1nc(N(C)C)nc(N(C)C)n1	0.976 ± 0.076	0.97 ± 0.057	1.05	1.03 ± 0.035	1.01 ± 0.09
CC(C)c1c(O)ccc2c1CC[C@H]1[C@@](C)(CO)CCC[C@]21C	1.07 ± 0.057	1.03 ± 0.15	1.1 ± 0.085	1.06 ± 0.19	1.04 ± 0.021
NC1=NCCN1CC(=O)O	0.897 ± 0.036	1.03 ± 0.072	0.976 ± 0.0014	1.06 ± 0.094	0.985 ± 0.016
CC(=O)OCC(=O)[C@@]12OC(C)(C)O[C@@H]1C[C@H]1[C@@H]3C[C@H](F)C4=CC(=O)C=C[C@]4(C)[C@@]3(F)[C@@H](O)C[C@@]12C	1.01 ± 0.023	1 ± 0.05	0.969 ± 0.044	1.03 ± 0.072	1.06 ± 0.093
CC(C)CCC[C@@H](C)[C@H]1CC[C@H]2[C@@H]3C(=O)C=C4C[C@@H](O)CC[C@]4(C)[C@H]3CC[C@]12C	1.1 ± 0.092	0.99	1.04 ± 0.1	0.959 ± 0.018	1.01 ± 0.027
